The record followed here is PubChem BioAssay (NCI).

This is part of a sample that, as a whole, favours compounds with a hit. Of some 83,000 tested, about 20% had one in any assay.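 Single-dose data. Exposure time 48 hours. Values below 10 considered active.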 A number with no mark means an inactive call. Calls of active or inactive are those of the source.

Test systems include SK-MEL-2 melanoma; EKVX NSCLC; SN12C renal; UO-31 renal; TK-10 renal; ACHN renal; CAKI-1 renal; A498 renal; CCRF-CEM leukemia; MOLT-4 leukemia.
What all share (experiment): NCI-60 one-dose screen, 48 h (100 = growth as untreated, 0 = no growth, -100 = all killed)
Conditions in all cases: 10 µM unless noted

Regarding `O=C(Nc1cccc(-c2ccc(N3CCOCC3)nn2)c1)Nc1cccc(C(F)(F)F)c1`, the growth is 70% with SK-MEL-2 melanoma; 63.7% in the experiment on EKVX NSCLC; 66.6% in the experiment on SN12C renal; 74.9% with UO-31 renal; 70.6% in the experiment with TK-10 renal; 65.7% in the experiment on ACHN renal. In addition, the growth is 87.9% in the experiment on CAKI-1 renal, 80.3% in the experiment on A498 renal, 26% with CCRF-CEM leukemia and 22.9% in the experiment with MOLT-4 leukemia.

For the molecule `NC(=O)c1cccc(-n2ccc3cc(NC(=O)c4ccc(N5CCOCC5)c(C(F)(F)F)c4)ccc32)n1`, the growth in the experiment with SK-MEL-2 melanoma is 71%; in the experiment with EKVX NSCLC it was 47.8%; in the experiment with SN12C renal, 73.5%; in the experiment with UO-31 renal, 36.5%; in the experiment on TK-10 renal, 86.9%; in the experiment with ACHN renal, 46.6%. Besides, the growth is 39.7% in the experiment on CAKI-1 renal, 15.7% in the experiment with A498 renal, 34.4% with CCRF-CEM leukemia and 52.5% in the experiment on MOLT-4 leukemia.

Turning to `Nc1ncnc2c1N=C(c1ccc(Br)cc1)CC(c1cccc(Nc3ccnc4cc(C(F)(F)F)ccc34)c1)N2` (stereo not given), the growth was 68.5% in the experiment on SK-MEL-2 melanoma; 44.4% in the experiment on EKVX NSCLC; 70.6% in the experiment with SN12C renal; 47.2% in the experiment on UO-31 renal; 102% in the experiment with TK-10 renal; 80% in the experiment with ACHN renal. The growth in the experiment on CAKI-1 renal was 56.2%; in the experiment with A498 renal, 63%; with CCRF-CEM leukemia it was 34.3%; in the experiment with MOLT-4 leukemia, 16.8%.

For `CCOc1ccccc1Cn1ccnc1CCc1c(Cl)c(O)cc(O)c1C(=O)OC`, the growth in the experiment on SK-MEL-2 melanoma is 87.5%; with EKVX NSCLC, 101%; in the experiment with SN12C renal, 96.9%; in the experiment on UO-31 renal it was 78.9%; with TK-10 renal, 90.4%; in the experiment with ACHN renal, 98.3%. The growth in the experiment on CAKI-1 renal was 98.6%; in the experiment on A498 renal, 114%; in the experiment with CCRF-CEM leukemia it was 93.6%; with MOLT-4 leukemia, 91.9%.

For the molecule `CCOC(=O)Cc1cnc(N/N=C(\C)c2cc3ccccc3o2)s1`, the growth in the experiment with SK-MEL-2 melanoma was 113%; in the experiment with EKVX NSCLC, 85.1%; with SN12C renal it was 99.1%; in the experiment on UO-31 renal, 64.7%; with TK-10 renal, 144%; in the experiment with ACHN renal, 90.7%. For the same molecule, the growth is 81.6% in the experiment on CAKI-1 renal, 113% in the experiment on A498 renal, 92.5% in the experiment with CCRF-CEM leukemia and 55.5% in the experiment on MOLT-4 leukemia.

Take `O=c1c2cccc3c(N4CCCC4)ccc(c32)c2nc3ccccc3n12`: the growth with SK-MEL-2 melanoma was 113%; in the experiment on EKVX NSCLC, 75.9%; with SN12C renal, 64.8%; in the experiment with UO-31 renal, 56.2%; in the experiment with TK-10 renal, 87.6%; in the experiment on ACHN renal, 52.3%. The growth was 51.3% in the experiment on CAKI-1 renal, 38% in the experiment with A498 renal, 53.7% in the experiment on CCRF-CEM leukemia and 2.57% (active) in the experiment on MOLT-4 leukemia.

As for `O=C(CSc1nnc(-c2cnccn2)n1-c1ccccc1)c1ccc(Cl)cc1`, the growth was 96.4% with SK-MEL-2 melanoma; 103% in the experiment on EKVX NSCLC; 87.5% with SN12C renal; 94.2% with UO-31 renal; 99.2% with TK-10 renal; 99.8% in the experiment with ACHN renal. Further, the growth in the experiment with CAKI-1 renal is 102%; with A498 renal it was 93.1%; in the experiment with CCRF-CEM leukemia, 92.1%; with MOLT-4 leukemia, 93.4%.

On to `CCN(CC)CCCCCNc1cc(OC(=O)c2ccc(Cl)cc2)cc2cccnc12`, for which the growth was 103% in the experiment with SK-MEL-2 melanoma; 104% in the experiment with EKVX NSCLC; 96.8% with SN12C renal; 94.7% in the experiment on UO-31 renal; 106% in the experiment on TK-10 renal; 106% in the experiment on ACHN renal. Further, the growth with CAKI-1 renal is 106%; in the experiment with A498 renal it was 95.6%; with CCRF-CEM leukemia, 108%; in the experiment on MOLT-4 leukemia, 72.6%.

In the case of `COC(=O)c1nc(-c2ccc(C)cc2)oc1S(=O)(=O)c1cccc(OC)c1`, the growth in the experiment with SK-MEL-2 melanoma was 95.9%; in the experiment with EKVX NSCLC, 100%; in the experiment with SN12C renal it was 85%; with UO-31 renal, 90.3%; with TK-10 renal, 64.8%; in the experiment on ACHN renal, 42.8%. Besides, the growth is 69.5% with CAKI-1 renal, 102% in the experiment on A498 renal, -9.09% (active) with CCRF-CEM leukemia and -7.44% (active) in the experiment with MOLT-4 leukemia.

As for `C[C@@H](CO)[C@@H]1CCC=C2CC[C@]3(C)[C@H](CC[C@@H]4[C@@]5(C)CCCNC(C)(C)[C@@H]5CC[C@]43C)[C@H]21`, the growth with SK-MEL-2 melanoma is 52.1%; in the experiment on EKVX NSCLC it was 94.5%; with SN12C renal, 67.3%; in the experiment on UO-31 renal it was 79.7%; with TK-10 renal, 82%; with ACHN renal, 87.2%. For the same molecule, the growth in the experiment with CAKI-1 renal was 47%; with A498 renal it was 76.6%; with CCRF-CEM leukemia it was 26.2%; with MOLT-4 leukemia, 10.3%.

Take `C=C(C)[C@@H]1CCC[C@]2(COS(=O)(=O)c3ccc(C)cc3)CC[C@]3(C)[C@@H](CC[C@@H]4[C@@]5(C)CCCNC(C)(C)[C@@H]5CC[C@]43C)[C@@H]12`: the growth is 83.1% with SK-MEL-2 melanoma; 9.77% (active) with EKVX NSCLC; -94.4% (active) in the experiment on SN12C renal; 61% in the experiment with UO-31 renal; 43.2% in the experiment on TK-10 renal; 44.6% with ACHN renal. Besides, the growth in the experiment with CAKI-1 renal was -68.3% (active); with A498 renal, 81.3%; in the experiment on CCRF-CEM leukemia, 1.15% (active); in the experiment with MOLT-4 leukemia, -11.1% (active).
